# Source: article PMC5540273 (PLoS ONE, 2017)
# Assays:
# Conditions in all cases: concentration: 1 μM, replicates: in singlicate; n = 1
# RIPK4 = tested on: RIPK4
# RIPK5 = tested on: RIPK5
# ROCK1 = tested on: ROCK1
# ROCK2 = tested on: ROCK2
# ROS1 = tested on: ROS1
# [1] = tested on: RPS6KA4(Kin.Dom.1-N-terminal)
# [2] = tested on: RPS6KA4(Kin.Dom.2-C-terminal)
# [3] = tested on: RPS6KA5(Kin.Dom.1-N-terminal)
# [4] = tested on: RPS6KA5(Kin.Dom.2-C-terminal)
# [5] = tested on: T1, RSK1(Kin.Dom.1-N-terminal)
# T1 construct: gene RPS6KA1
# [6] = tested on: T2, RSK1(Kin.Dom.2-C-terminal)
# T2 construct: gene RPS6KA1
# [7] = tested on: T3, RSK2(Kin.Dom.1-N-terminal)
# T3 construct: gene RPS6KA3
# [8] = tested on: T4, RSK2(Kin.Dom.2-C-terminal)
# T4 construct: gene RPS6KA3
# [9] = tested on: T5, RSK3(Kin.Dom.1-N-terminal)
# T5 construct: gene RPS6KA2
# [10] = tested on: T6, RSK3(Kin.Dom.2-C-terminal)
# T6 construct: gene RPS6KA2
# [11] = tested on: T7, RSK4(Kin.Dom.1-N-terminal)
# T7 construct: gene RPS6KA6
# [12] = tested on: T8, RSK4(Kin.Dom.2-C-terminal)
# T8 construct: gene RPS6KA6
# S6K1 = tested on: S6K1
# SBK1 = tested on: SBK1
# SGK2 = tested on: SGK2
# 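Note: KINOMEscan kinase panel screen.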
SMILES,%Inh (RIPK4),%Inh (RIPK5),%Inh (ROCK1),%Inh (ROCK2),%Inh (ROS1),%Inh [1],%Inh [2],%Inh [3],%Inh [4],%Inh [5],%Inh [6],%Inh [7],%Inh [8],%Inh [9],%Inh [10],%Inh [11],%Inh [12],%Inh (S6K1),%Inh (SBK1),%Inh (SGK2)
CC(=O)c1cccc(NC(=O)NC2CCN(c3ccnc(Nc4ccc(F)cc4)n3)C2)c1 (stereo not drawn) [GSK1379710],15%,4%,0%,22%,3%,0%,0%,0%,29%,21%,14%,0%,30%,17%,6%,0%,21%,0%,5%,0%
CNCc1ccc2nc(NC(=O)c3ccc(C(C)(C)C)cc3)cn2c1,14%,11%,5%,13%,9%,9%,9%,0%,0%,0%,8%,32%,37%,1%,0%,27%,7%,17%,27%,12%
Cc1ccc(NC(=O)c2ccc(Cl)cc2)cc1-c1ccc(C(=O)Nc2ccncc2)cc1 [GSK1398467],9%,0%,0%,17%,8%,13%,0%,17%,49%,10%,0%,4%,2%,8%,22%,0%,10%,7%,0%,0%
Cc1cnc(N)c(/C=C/c2cncc(C(=O)NCCc3ccc(Cl)cc3Cl)c2)c1.Cl [GSK190937],0%,0%,71%,45%,3%,4%,0%,22%,0%,9%,0%,0%,2%,0%,0%,0%,20%,0%,19%,0%
c1ccc(-c2ccnc3[nH]ccc23)cc1 [SB-693578],28%,7%,90%,88%,0%,0%,8%,5%,26%,28%,0%,30%,27%,0%,0%,29%,17%,26%,17%,4%
CCn1c(-c2ccccc2)nc2cnccc21 [SB-733416],41%,5%,9%,0%,7%,0%,0%,3%,0%,0%,0%,1%,23%,28%,0%,8%,0%,22%,9%,9%
Cc1cccc2c(-c3ccncn3)c(-c3ccc(F)cc3)nn12 [GW515532],8%,0%,3%,13%,0%,0%,0%,21%,0%,0%,50%,9%,8%,6%,19%,0%,87%,1%,9%,14%
COc1ccc2cc(-c3nc(-c4ccccc4C(C)C)[nH]c3-c3ccncc3)ccc2c1 [SB-660566],25%,4%,35%,0%,0%,6%,0%,4%,0%,42%,0%,3%,18%,19%,0%,25%,11%,8%,2%,0%
COC(=O)C(NC(=O)NC1CCN(c2ccnc(Nc3ccc(F)cc3)n2)C1)c1ccccc1 (stereo not drawn) [GSK1379712],13%,22%,31%,37%,12%,0%,0%,0%,22%,22%,18%,0%,38%,0%,11%,0%,7%,0%,8%,8%
COc1ccc(CSc2nnc(-c3ccc4nccn4c3)o2)cc1C(F)(F)F,0%,0%,14%,0%,3%,11%,21%,22%,1%,18%,44%,12%,10%,8%,6%,30%,0%,0%,0%,4%
FC(F)(F)c1ccccc1-c1cc(-c2c[nH]nc2-c2ccccn2)ccn1 [GW679396],0%,0%,9%,14%,6%,18%,0%,24%,0%,6%,13%,0%,0%,6%,0%,0%,22%,0%,13%,0%
Fc1ccc(-c2nn3cccc(F)c3c2-c2ccncc2)cc1 [GW475620],0%,50%,22%,0%,0%,38%,0%,33%,0%,0%,24%,9%,33%,7%,0%,16%,78%,5%,12%,11%
CC(C)c1ccc(O)cc1Nc1ccnc2ccc(C(F)(F)F)cc12 [GW482059],0%,0%,86%,26%,0%,11%,0%,23%,0%,0%,0%,0%,10%,0%,7%,0%,0%,0%,5%,0%
O=C1NC(=O)C(c2ccc(Cl)cc2)=C1Nc1cccc(Cl)c1 [SB-317651],46%,0%,7%,0%,0%,86%,0%,1%,0%,12%,0%,23%,0%,18%,23%,0%,13%,36%,0%,6%
COC(=O)c1cccc(NC(=O)NC2CCN(c3ccnc(Nc4ccc(OC)cc4)n3)C2)c1 (stereo not drawn) [GSK1379746],13%,0%,2%,44%,0%,14%,0%,17%,0%,3%,0%,0%,0%,0%,0%,0%,0%,14%,0%,0%
COc1cc2ncnc(Nc3cccc(Br)c3)c2cc1OC.Cl [GI230329],5%,8%,37%,33%,28%,8%,0%,0%,2%,0%,11%,11%,5%,0%,0%,0%,15%,0%,16%,2%
COc1cccc(CNC(=O)NC2CCN(c3ccnc(Nc4ccc(F)cc4)n3)C2)c1 (stereo not drawn) [GSK1379723],20%,10%,0%,0%,0%,0%,0%,7%,36%,2%,0%,9%,28%,0%,0%,0%,6%,0%,22%,8%
COc1ccc(Nc2nccc(N3CCC(NC(=O)C(C)c4ccc(Cl)cc4)CC3)n2)cc1 (stereo not drawn) [GSK1379812],0%,0%,15%,16%,40%,19%,0%,3%,42%,2%,0%,21%,99.4%,5%,3%,0%,0%,0%,6%,0%

SMILES,%Inh (RIPK4),%Inh (RIPK5),%Inh (ROCK1),%Inh (ROCK2),%Inh (ROS1),%Inh [1],%Inh [2],%Inh [3],%Inh [4],%Inh [5],%Inh [6],%Inh [7],%Inh [8],%Inh [9],%Inh [10],%Inh [11],%Inh [12],%Inh (S6K1),%Inh (SBK1),%Inh (SGK2)
CS(=O)(=O)CCNCc1nc(-c2ccc3ncnc(Nc4ccc(OCc5ccccc5)c(Cl)c4)c3c2)cs1.Cl [GW582764],1%,0%,45%,38%,0%,17%,0%,3%,0%,25%,0%,15%,2%,9%,0%,0%,8%,6%,23%,0%
Cc1ccccc1Cn1ccn2c(=O)cc(N3CCOCC3)nc12 [GSK2269905],0%,0%,0%,0%,0%,23%,0%,12%,0%,25%,0%,9%,20%,11%,0%,0%,17%,0%,4%,0%
O=C(Nc1n[nH]c2cc(-c3ccsc3)ccc12)C1CC1 [SB-732932],35%,8%,7%,0%,0%,12%,17%,0%,13%,26%,19%,27%,0%,71%,16%,29%,24%,13%,44%,4%
Cc1ccc(-c2nc(Nc3ccncc3)c3ccccc3n2)s1 [GSK189015],20%,6%,0%,0%,0%,18%,0%,23%,0%,0%,18%,7%,21%,3%,12%,0%,28%,0%,4%,4%
CS(=O)(=O)Cc1ccc(Nc2nccc(-c3c(-c4cccc(NC(=O)C5CCCCC5)c4)nn4ncccc34)n2)cc1 [GSK350559],44%,39%,37%,21%,21%,0%,35%,0%,16%,11%,33%,13%,11%,12%,0%,17%,9%,24%,34%,40%
Cc1ccc(NC(=O)Nc2ccc(Cl)c(C(F)(F)F)c2)cc1-c1ccc(C(=O)Nc2ccncc2)cc1 [GSK1398470],0%,0%,0%,0%,14%,0%,0%,17%,0%,2%,3%,5%,0%,9%,14%,2%,22%,15%,64%,0%
COc1nccc(-c2c(-c3ccc(F)cc3)ncn2CCCN2CCOCC2)n1 [SB-282852],47%,6%,32%,20%,0%,17%,0%,0%,0%,0%,11%,27%,17%,0%,38%,0%,36%,29%,0%,36%
CS(=O)(=O)CCNCc1nc(-c2ccc3ncnc(Nc4ccc5c(cnn5Cc5ccccc5)c4)c3c2)cs1.Cl.Cl [GW569716],3%,0%,47%,33%,0%,23%,0%,9%,7%,8%,0%,0%,0%,0%,4%,0%,5%,5%,0%,7%
Cc1c(Cn2c3ccccc3n3c(=O)cc(N4CCOCC4)nc23)cccc1C(F)(F)F [GSK2306394],3%,0%,0%,4%,0%,13%,0%,15%,0%,0%,0%,4%,30%,5%,1%,0%,11%,0%,9%,0%
Cl.Cl.Cl.N#Cc1ccc(CCNc2nccc(-c3cccc(CN4CCNCC4)c3)n2)cc1 [GSK2137462],0%,19%,33%,41%,6%,0%,0%,19%,5%,10%,0%,0%,0%,0%,13%,0%,31%,34%,24%,0%
COC(=O)C(Cc1ccccc1)NC(=O)NC1CCN(c2ccnc(Nc3ccc(F)cc3)n2)C1 (stereo not drawn) [GSK1379714],0%,15%,9%,20%,24%,14%,0%,1%,18%,6%,0%,0%,19%,5%,10%,1%,9%,2%,13%,0%
CCn1c(-c2c(N)noc2C)nc2cnccc21 [SB-737856],25%,0%,0%,0%,0%,12%,0%,6%,23%,28%,0%,16%,8%,15%,0%,0%,22%,0%,15%,0%
Cc1ccc(NC(=O)Nc2ccccc2F)cc1-c1ccc(C(=O)Nc2ccncc2)cc1 [GSK1398477],30%,6%,26%,0%,3%,20%,0%,34%,0%,23%,0%,9%,6%,20%,0%,0%,14%,13%,28%,0%
COc1ccc(Nc2nccc(N3CCC(NC(=O)C(C)c4ccc(Cl)cc4)C3)n2)cc1 (stereo not drawn) [GSK1379735],4%,12%,11%,4%,17%,5%,0%,21%,0%,31%,0%,5%,7%,14%,0%,0%,7%,2%,0%,11%
O=c1cc(N2CCOCC2)nc2n(Cc3ccccc3F)ccn12 [GSK2297428],0%,0%,0%,0%,47%,5%,0%,8%,0%,5%,0%,0%,0%,3%,0%,0%,0%,0%,0%,0%
O=C1NC(=O)C(c2ccc(Cl)cc2)=C1Nc1ccc(O)cc1 [SB-340867],0%,0%,0%,0%,0%,0%,0%,0%,0%,9%,0%,13%,0%,0%,0%,0%,0%,0%,0%,0%
Nc1ncnc2occ(-c3ccc4c(c3)CCN4C(=O)Cc3cc(F)ccc3F)c12 [GSK2645446],0%,12%,12%,11%,2%,14%,0%,2%,1%,0%,0%,0%,7%,0%,16%,0%,15%,0%,10%,0%
O=C(Nc1n[nH]c2nc(-c3cccs3)c(Br)cc12)C1CCCC1 [SB-743341],0%,34%,0%,0%,21%,4%,25%,4%,7%,0%,0%,15%,0%,0%,0%,26%,0%,2%,0%,0%
